Results filed as inconclusive are left out. A number with no mark means an inactive call. Calls follow the shape of the dose curve; as a rule, active = well fitted activation curve with a large enough effect in the repeat runs; inconclusive = weak or mixed curves; inactive = flat fitted curve, though single readings scatter.
Assay: Caspase-3/7 induction in HepG2 cells by small molecules, qHTS assay (AID 1346978); also: nearly all actives have a fitted effect of over 15% in size
Settings: HepG2 caspase-3/7 activation, Caspase-Glo luminescence, 17 h; series mostly up to 92.4 µM; caspase activation: at the top concentration
In short: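 Wild-type HepG2 cells (2,000/well) were settled 5 h at 37 C, 5% CO2, then exposed to compounds in DMSO for 17 h. Caspase-3/7 activity was read by luminescence 30 min after adding Caspase-Glo 3/7 reagent at room temperature.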
% is scaled to controls: 0 for no effect and ±100 for the full control effect.

| SMILES | caspase activation |
| --- | --- |
| CC(C(=O)O)c1ccc2c(c1)Cc1cccnc1O2 (stereo not drawn) | -3.27% [at 42.5 µM] |
| Nc1ccccc1Nc1ccccc1 | -2.5% |
| O=S(=O)(O)c1cc(Cl)c(Cl)cc1Cl | -1.07% |
| C=CC(=O)NC(C)(C)C | -1.97% |
| C=CC(C)(O)CC/C=C(/C)CCC=C(C)C (stereo not drawn) | -1.27% |
| CCCCCO | 1.38% |
| Cc1ccc(Cl)c(OCC(O)CNC(C)(C)C)c1 (stereo not drawn) | 0.413% [at 42.5 µM] |
| CC(C)(C)c1cc(C=O)cc(C(C)(C)C)c1O | -0.335% [at 42.5 µM] |
| C(/C=C/C=C/Nc1ccccc1)=Nc1ccccc1 | -0.532% |
| CCCCCCCCCCCCCCCCCCCl | 0.121% [at 8.39 µM] |
| C=C[Si]1(C)O[Si](C)(C=C)O[Si](C)(C=C)O[Si](C)(C=C)O1 (stereo not drawn) | 0.783% |
| CCc1ccc(C(=O)C(C)CN2CCCCC2)cc1 (stereo not drawn) | 2.56% [at 42.5 µM] |
| O=C(OCCOCCOCCOC(=O)c1ccccc1)c1ccccc1 | -0.149% |
| O=C(O)CCc1nc2ccccc2[nH]1 | -0.372% [at 42.5 µM] |
| CCc1c(C)[nH]c2c1C(=O)C(CN1CCOCC1)CC2 (stereo not drawn) | -1.61% [at 42.5 µM] |
| CC(C)C/C=C(\C=O)c1ccccc1 | 0.02% |
| c1ccc(CN(Cc2ccccc2)Cc2ccccc2)cc1 | -0.832% |
| C[C@H](CN1CCCC1)C(=O)c1ccc(C(F)(F)F)cc1 | 0.657% [at 42.5 µM] |
| O=C(Cl)c1ccc(F)c(Cl)c1 | 0.317% |
| C[C@]12CCC(=O)C=C1[C@@H]1C[C@@H]1[C@H]1[C@@H]3[C@@H]4C[C@@H]4[C@@]4(CCC(=O)O4)[C@@]3(C)CC[C@@H]12 | 0.0486% [at 42.5 µM] |
| O=C1OC(=O)C2CC=CCC12 (stereo not drawn) | 0.694% |
| CC(C)Oc1ccccc1O | 0.0772% |
| c1ccc(-c2ccc(-c3ccccc3)cc2)cc1 | -3.46% [at 19 µM] |

Source: PubChem BioAssay (Tox21)
